The values that follow come from PubChem BioAssay AID2061321 (National Center for Advancing Translational Sciences (NCATS), 2025).

Molecules are shown by their SMILES. Records with an inconclusive call do not appear. Calls of active or inactive are those of the source. Calls come from the whole dose curve; as a rule, active = well fitted inhibition curve with a large enough effect; inconclusive = small, poorly fitted or top-dose-only effect; inactive = flat fitted curve, though single readings scatter. Non-standard residues stand in square brackets, D forms with d. Residues, ends and D or L forms follow the SMILES beside them. *: point of attachment. Dolaproine = CO[C@@H]([C@@H]1CCCN1)[C@@H](C)C(=O)O; Dil = CC[C@H](C)[C@H](NC)[C@@H](CC(=O)O)OC; NMe2Val = CC(C)[C@@H](C(=O)*)N(C)C

A short description of this assay: Identification of antibody-drug conjugate (ADC) payloads which are substrates of ATP-binding cassette drug efflux transporters: ABCG2-H460 cell line. Particulars: H460 MX20 (ABCG2) viability, CellTiter-Glo, 48 h. From the text:
Antibody-drug conjugates (ADCs) feature an antibody recognizing a specific protein joined to a potent toxic payload. Numerous antibody-drug conjugates have received FDA approval; however, clinical resistance arises. Resistance mechanisms include decreased expression or mutation of the antibody target, impaired payload release, or increased expression of ATP-binding cassette (ABC) efflux transporters associated with multidrug resistance. We therefore sought to characterize the interaction of ABC multidrug transporters with ADC payloads. We performed a high-throughput screen with 27 common ADC payloads using cells lines expressing ABC transporters P-glycoprotein (P-gp, encoded by ABCB1) or ABCG2 (encoded by ABCG2). Confirmatory assays were also performed using cells transfected to express P-gp, ABCG2, or MRP1 (encoded by ABCC1). Several commonly used ADC payloads were substrates of P-gp, including calicheamicin gamma1, monomethyl auristatin E, DM1, and DM4. All the pyrrolobenzodiazepines tested - SJG136, SGD-1882, SG2057, and SG3199 - were substrates of P-gp, ABCG2, and MRP1. […] These findings highlight the risk of transporter-mediated resistance with certain ADC payloads and underscore the importance of selecting payloads that evade ABC transporter recognition in future ADC development.
HEK-293 cells were transfected with empty vector (pcDNA) or vector containing the human ABCB1 (MDR-19), ABCG2 (R-5), or ABCC1 gene (MRP1) and were maintained in EMEM with 2 mg/mL G418 added to maintain transporter expression. The HeLa derivative KB-3-1 and the P-gp overexpressing KB-8-5-11 subline were maintained in DMEM; KB-8-5-11 additionally received 100 ng/mL colchicine. H460 parental cells were obtained from the Division of Cancer Treatment and Diagnosis Tumor Repository, National Cancer Institute at Frederick, MD and were cultured in RPMI. The ABCG2 expressing subline H460 MX20 was generated by selecting H460 cells in 20 nM mitoxantrone. Media in all cases was supplemented with 10% FBS and 1% penicillin-streptomycin. We explored 27 common ADC payloads, in two orthogonal, paired cell line sets-a drug selected and transfected set for each transporter--to identify substrates of the ABC transporters P-gp and ABCG2. Compounds were sourced from Levena Biopharma (San Diego, CA), Selleck Chem (Houston, TX), ChemieTek (Indianapolis, IN), or Microsource Discovery Systems (Gaylordsville, CT). Screening was performed as previously described. Briefly, cells were plated at a density of 500 cells/well in 1536 well plates with compounds added using a 1536-head pin tool (Kalypsys, San Diego CA). Cells were incubated with cytotoxic drugs and processed with CellTiter Glo reagent (Promega, Madison, WI) to determine viability after 48 hours. P-gp substrates were identified by comparing compound activity between paired sets of low-expressing (sensitive) and over-expressing (resistant) cell lines.
Regarding `COc1cc2cc(C(=O)N3C[C@@H](CCl)c4c3cc(O)c3ccccc43)[nH]c2c(OC)c1OC`, the Potency is 1.1 nM (active).

On to `CC[C@H](C)[C@@H]([C@@H](CC(=O)N1CCC[C@H]1[C@H](OC)[C@@H](C)C(=O)N[C@@H](Cc1ccccc1)C(=O)O)OC)N(C)C(=O)[C@@H](NC(=O)[C@H](C(C)C)N(C)C)C(C)C` (NMe2Val-V[Dil][Dolaproine]F-OH), for which the Potency was 42.3 nM (active).

Turning to `CC[C@H](C)[C@@H]1NC(=O)CNC(=O)[C@H]2Cc3c([nH]c4cc(O)ccc34)S(=O)C[C@H](NC(=O)CNC1=O)C(=O)N[C@@H](CC(N)=O)C(=O)N1C[C@H](O)C[C@H]1C(=O)N[C@@H]([C@@H](C)[C@@H](O)CO)C(=O)N2` (stereo partly specified), the Potency is 948 nM (active).

For the molecule `COc1cccc2c1C(=O)c1c(O)c3c(c(O)c1C2=O)C[C@@](O)(C(=O)CO)CC3OC1CC(N2CCOC(OC)C2)C(O)C(C)O1` (stereo partly specified), the Potency is 3 nM (active).

On to `CC[C@H](C)[C@@H]([C@@H](CC(=O)N1CCC[C@H]1[C@H](OC)[C@@H](C)C(=O)N[C@H](C)[C@@H](O)c1ccccc1)OC)N(C)C(=O)[C@@H](NC(=O)[C@H](C(C)C)N(C)C)C(C)C`, for which the Potency is 1.3 nM (active).

As to `CC[C@@]1(O)C(=O)OCc2c1cc1n(c2=O)Cc2cc3ccccc3nc2-1`, the Potency is 9.5 nM (active).
